Results taken from PubChem BioAssay (EPA / NIEHS).
Calls of active or inactive are those of the source. Rule for the calls: active = hit-call score of the fitted dose curve at least 0.9, where 1 is the maximum; inactive = score below 0.9.

Tests used:
[1] = ATG_EGR_CIS: Attagene CIS-FACTORIAL HepG2 Assay for human Early Growth Response 1 (EGR1) (AID 2282938); settings: HepG2 Attagene CIS-FACTORIAL EGR reporter mRNA; actives raise or lower the signal
How it was run: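 Transient transfection of human HepG2 with multiple cis-regulated reporter units, chemical exposure 24 h, total RNA isolated. Reverse transcription, PCR, fluorescent labelling and capillary electrophoresis quantify reporter transcripts; activity fitted bidirectionally against DMSO.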

[2] = ATG_M_19_CIS: Attagene CIS-FACTORIAL HepG2 Assay for M19 Transcription Factor (Internal Marker) (AID 2282939); settings: HepG2 Attagene CIS-FACTORIAL M19 internal marker reporter; actives raise or lower the signal
How it was run: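 Readout: fluorescent reporter-transcript fragments by capillary electrophoresis after RT-PCR. Human HepG2 liver cells carried transfected MRTU constructs reporting endogenous transcription-factor activity; exposure 24 h. Gain or loss of signal fitted relative to DMSO.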

[3] = ATG_ERE_CIS: Attagene CIS-FACTORIAL HepG2 Assay for Estrogen Response Element (ERE) (AID 2282940); settings: HepG2 ERE cis-reporter, Attagene RNA transcript; actives raise or lower the signal
How it was run: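 Readout: reporter mRNA induction by RT-PCR, FAM-labelled primer extension, HpaI digestion and capillary electrophoresis, 24 h after dosing transfected HepG2 cells. Endogenous transcription factors act on cis-element-regulated reporters. Gain or loss fitted against DMSO.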

[4] = ATG_Ets_CIS: Attagene CIS-FACTORIAL HepG2 Assay for human Erythroblast Transformation Specific (ETS) (AID 2282941); settings: HepG2 ETS cis-reporter transcription, actives raise or lower the signal
How it was run: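 Steps: transfect HepG2 with multiple reporter units; treat compound 24 h; isolate RNA, DNase-treat, reverse-transcribe; PCR-amplify, label with 6-FAM, digest with HpaI; separate by capillary electrophoresis. Activity fitted both directions versus DMSO.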

[5] = biological target: Hepatocyte nuclear factor 3-beta (Homo sapiens) (UniProt Q9Y261); assay: ATG_FoxA2_CIS: Attagene CIS-FACTORIAL HepG2 Assay for human Forkhead box A2 (FOXA2) (AID 2282942); settings: HepG2 cis-reporter transcription factor activity, 24 h; actives raise or lower the signal
Sequence of Hepatocyte nuclear factor 3-beta (Homo sapiens) (Q9Y261 whole entry, looked up): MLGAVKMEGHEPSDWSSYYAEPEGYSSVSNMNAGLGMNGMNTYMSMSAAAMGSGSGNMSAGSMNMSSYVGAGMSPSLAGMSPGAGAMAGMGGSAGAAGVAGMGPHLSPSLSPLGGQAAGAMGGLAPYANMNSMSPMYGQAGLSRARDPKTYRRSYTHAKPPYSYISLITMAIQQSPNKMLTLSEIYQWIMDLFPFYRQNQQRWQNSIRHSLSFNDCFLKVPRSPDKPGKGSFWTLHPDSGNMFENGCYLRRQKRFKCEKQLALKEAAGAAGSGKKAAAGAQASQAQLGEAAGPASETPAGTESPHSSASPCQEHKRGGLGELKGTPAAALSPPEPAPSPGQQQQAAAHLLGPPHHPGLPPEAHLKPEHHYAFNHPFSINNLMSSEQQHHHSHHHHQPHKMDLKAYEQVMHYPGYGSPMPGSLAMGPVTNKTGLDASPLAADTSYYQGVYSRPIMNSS
How it was run: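 Transient MRTU transfection of HepG2 liver cells; 24 h treatment; total RNA → oligo(dT) RT → PCR → FAM primer extension → HpaI cut → CE. Bidirectional fit vs DMSO.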

[6] = ATG_FoxO_CIS: Attagene CIS-FACTORIAL HepG2 Assay for human Forkhead box O (FoxO) (AID 2282943); settings: HepG2 Attagene cis-reporter, FoxO element, mRNA; actives raise or lower the signal
How it was run: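 HepG2 cells transiently transfected with cis-promoter-driven multiple reporter transcription units; 24 h after chemical dosing, reporter mRNA quantified by RT-PCR, fluorescent primer extension, HpaI digestion and capillary electrophoresis. Bidirectional fitting versus DMSO baseline.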

[7] = ATG_GATA_CIS: Attagene CIS-FACTORIAL HepG2 Assay for human GATA Binding Protein (AID 2282944); settings: HepG2 GATA cis-element reporter, Attagene multiplex mRNA; actives raise or lower the signal
How it was run: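 Read-out: fluorescent reporter mRNA fragments resolved by capillary electrophoresis after RT-PCR. Human liver HepG2 cells carried transiently transfected cis-regulated reporter constructs; chemicals incubated 24 h; gain or loss of signal fitted relative to DMSO.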

[8] = ATG_GLI_CIS: Attagene CIS-FACTORIAL HepG2 Assay for human Zinc Finger Protein GLI1 (AID 2282945); settings: HepG2, Attagene cis-factorial reporter mRNA, GLI element; actives raise or lower the signal
How it was run: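 HepG2 cells transiently transfected with cis-promoter multiplexed reporter units report endogenous transcription factor activity. After 24 h chemical exposure, reporter mRNA was quantified by RT-PCR, 6-FAM labelling, HpaI digestion and capillary electrophoresis, with bidirectional fitting against DMSO.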

[9] = ATG_M_61_CIS: Attagene CIS-FACTORIAL HepG2 Assay for M61 Transcription Factor (Internal Marker) (AID 2282937); settings: HepG2 Attagene CIS-FACTORIAL M61 internal marker reporter; actives raise or lower the signal
How it was run: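 Human liver HepG2, transient MRTU transfection (cis promoter elements), 24 h compound. Total RNA → oligo(dT) RT → PCR → FAM label → HpaI → CE. Internal background marker; bidirectional fitting, DMSO = baseline.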

Measured: AC50

C=C[C@](C)(O)CC[C@@H]1[C@@]2(C)CCCC(C)(C)[C@@H]2CC[C@@]1(C)O
not listed: [9]
inactive: all other assays above

CC(=O)OCC(C)OC(C)=O (centres undefined)
inactive: all assays above

c1c[nH]cn1
not listed: [3]
inactive: all other assays above

COc1ccc([C@@H]2CC(=O)c3c(O)cc(O[C@@H]4O[C@H](CO[C@@H]5O[C@@H](C)[C@H](O)[C@@H](O)[C@H]5O)[C@@H](O)[C@H](O)[C@H]4O)cc3O2)cc1OC
inactive: all assays above

C/C=C\C/C=C/CCCCCCCCOC(C)=O
active: [1] 100 µM
inactive: all other assays above

O=C(O)CCCC[C@@H]1SC[C@@H]2NC(=O)N[C@@H]21
not listed: [8]
inactive: all other assays above

Cc1cccc(N(C)C(=S)Oc2ccc3ccccc3c2)c1
active: [3] 25.3 µM
inactive: all other assays above

CCCOCCOCCOCCO
inactive: all assays above

O=C(O)C(c1ccc(Cl)cc1)c1ccc(Cl)cc1
active: [3] 2.68 µM
inactive: all other assays above

O=C(c1ccc(O)cc1)c1ccc(O)cc1O
active: [3] 0.84 µM
not listed: [8]
inactive: all other assays above

Cc1cc(C)c(C(=O)O)c(C)c1
inactive: all assays above

CC1=Nc2ccc3ccccc3c2C1(C)C
not listed: [5] | [8]
inactive: all other assays above

O=C1CCCCCCCCCCC(=O)OCCO1
inactive: all assays above

OC1CCCCCCCCCCC1
active: [3] 26.4 µM
inactive: all other assays above

Cc1cc(C)c(C)c(C)c1
not listed: [7] | [9]
inactive: all other assays above

C=CC(=O)NC(C)(C)CS(=O)(=O)O
inactive: all assays above

C[Si](C)O[Si](C)(C)O[Si](C)(C)O[Si](C)C
not listed: [3]
inactive: all other assays above

OC1CCCC1
not listed: [8]
inactive: all other assays above

CN(C)c1ccc(C(=N)c2ccc(N(C)C)cc2)cc1
active: [1] 1.36 µM | [5] 0.721 µM
not listed: [9]
inactive: all other assays above

CCC(=O)Oc1ccc(/C(CC)=C(\CC)c2ccc(OC(=O)CC)cc2)cc1
active: [1] 45.1 µM | [3] 0.0825 µM | [8] 51.5 µM
inactive: all other assays above

O=C(C(Cl)Cl)N1CCOC12CCCCC2
active: [1] 19.3 µM
inactive: all other assays above

C=C(C)C(=O)OCC(C)C
inactive: all assays above

O=[N+]([O-])c1ccc(CO)cc1
not listed: [3] | [9]
inactive: all other assays above

CC(C)(Oc1ccc(C2CC2(Cl)Cl)cc1)C(=O)O (centres undefined)
not listed: [8]
inactive: all other assays above

COC(=O)c1cc(Cl)ccc1[N+](=O)[O-]
inactive: all assays above

CCCCCCCCCCCCCOP(=O)(O)O
not listed: [5]
inactive: all other assays above

Nc1ccc(Oc2ccc(N)c(N)c2)cc1
not listed: [7]
inactive: all other assays above

Cc1cc(C)c(C)c(O)c1
inactive: all assays above

CC(C)CC(O)Cc1ccccc1 (centres undefined)
inactive: all assays above

Cc1cccc(N)n1
inactive: all assays above

COC(=O)C1=C(C)NC(C)=C(C(=O)OCC(C)C)C1c1ccccc1[N+](=O)[O-] (centres undefined)
inactive: all assays above

OCCc1ccncc1
inactive: all assays above

COCCOCCOCCOCCOC
not listed: [3]
inactive: all other assays above

C=C(C)C(=O)OCCO
inactive: all assays above

O=C(c1ccccc1)c1ccc(O)c(O)c1O
active: [3] 27 µM
not listed: [9]
inactive: all other assays above

CCOC(=O)NNc1nncc2ccccc12
active: [3] 60 µM
inactive: all other assays above

CCCCCCOc1cc(C)c(O)c(C)c1C
not listed: [5]
inactive: all other assays above

CC1=CC[C@H]2C[C@@H]1C2(C)C
inactive: all assays above

COc1cc(NC(=O)CC(C)=O)c(OC)cc1Cl
inactive: all assays above

O=C1C=CC(=O)O1
not listed: [8] | [9]
inactive: all other assays above
